# Most compounds without a hit are left out; they make up all but 12% or so of the library.
# Cav32 inh: blocks human Cav3.2 T-type calcium channel. B-score at 10 µM. Cav3.2-expressing cells, Fluo-4 calcium fluorescence FDSS; stronger effect = lower value. hit rate 4% among 100,000. O95180. AID 449739;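 active = single-dose well whose peak fluorescence ratio is a statistical outlier from its plate by either plate-standardised score or position-corrected B-score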
# DAT uptake mod: changed human dopamine transporter uptake under cocaine IC80 | B-score at 10 µM | Q01959 | AID 449768 | hit rate 1.3% among 110,000 | LLC-PK1 hDAT cells, [14C]-dopamine uptake with cocaine IC80; actives deviate in either direction;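 active = Z score or B-score, a plate-position-corrected score, falls beyond the plate's 99.7% confidence bounds, in either direction; inactive = both scores lie inside the 99.7% bounds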;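 note: scored against the spread of the other compound wells on the same plate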
# PLAP activator: activators of human placental alkaline phosphatase | hit rate 1.2% among 96,000 | purified PLAP enzyme, luminescent substrate read-out; stronger effect = higher value | activation fold at 20 µM; in the data active = activation fold above about 2
# PostGolgi yeast: growth inhibition of a yeast mutant, post-Golgi transport screen; AID 739; hit rate 0.9% among 98,000; inhibition, % at 10 µM; post-Golgi transport phenotypic cell assay;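 note: yeast cells grown in 1536-well plates; yeast grown about 18 h at 30C before absorbance read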
# PostGolgi ctrl: inhibits growth of the yeast control strain; efflux-deficient yeast background strain, growth absorbance A615, 16 h; inhibition, % at 10 µM; hit rate 5% among 98,000; AID 738
# D1 mod: allosterically modulates the human D1 dopamine receptor | P21728 | HEK293 D1, CRE-luciferase, dopamine EC30 potentiation; actives deviate in either direction | B-score at 10 µM | hit rate 5.9% among 58,000 | AID 641;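 active = luminescence count or its row- and column-corrected plate score outside the 99.7% band of the plate's sample wells, on either side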
# D1 PAM confirm: D1 receptor (human) allosteric modulation, confirmed; luminescence at 10 µM; HEK293 D1 CRE-luciferase, dopamine EC30 potentiation; stronger effect = higher value; hit rate 88% among 2,200; AID 642; shares compounds with D1 mod;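 active = luminescence in either of two replicates above the same-plate mean plus 3 SD of the low-dose dopamine control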
# D1 ag no DA: secondary test of D1 modulators: activity without dopamine; AID 646; luminescence at 10 µM; hit rate 0.8% among 1,900; HEK293 D1 CRE-luciferase, luminescence, no dopamine; stronger effect = higher value; shares compounds with D1 mod; in the data active = luminescence above about 3900
# Isoprot counter: counter-screen for D1 modulators: isoproterenol response in HEK293 cells; shares compounds with D1 mod; HEK293 D1 CRE-luciferase, isoproterenol EC30 counter-screen; calls only at 10 µM; hit rate 63% among 2,200;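 active = luminescence in either replicate above plate mean of wells with a partly effective reference agonist dose plus 3 SD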;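 note: isoproterenol raises cAMP through native beta-adrenoceptor Gs so signal bypasses D1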
# Numbers without * were called inactive; i = inactive; nt = not tested or not shown; + = active, no number. Cut-off read from the data, not from the text of the source, unless noted: active = inhibition above about 30%; inactive = the rest.
SMILES,Cav32 inh,DAT uptake mod,PLAP activator,PostGolgi yeast,PostGolgi ctrl,D1 mod,D1 PAM confirm,D1 ag no DA,Isoprot counter
Cc1nn(Cc2ccc(Cl)cc2)c(C)c1NC(=O)c1c(-c2ccccc2)noc1C,-2.5,2,nt,nt,nt,nt,nt,nt,nt
Cc1cc(-c2ccc(F)cc2)nc2cc(C(N)=O)nn12,2,-0.13,1.3,1,22,10*,15420*,1800,+
CCOC(=O)c1c(NC(=O)CN2CCOCC2)sc2c1CCCC2=O,1.6,0.3,1.3,-4,26,5.4*,8480*,1768,+
c1ccc(-c2cnnc(SCc3cn4cccnc4n3)n2)cc1,0.032,-1.1,1,1,-12,8.5*,14784*,1868,+
O=C(N[C@@H](Cc1ccccc1)C(=O)NC1CCCCCC1)c1ccco1,-0.018,-0.37,1.3,-15,2,nt,nt,nt,nt
CCOC(=O)c1sc2nc(N3CCOCC3)c3c(c2c1N)CC(C)(C)N(C)C3,0.93,-0.99,1.5,-5,7,3.1*,12684*,1612,+
CCN(CCNC(=O)CC1Oc2ccccc2NC1=O)c1ccccc1 (stereo not drawn),-1.6,-1.2,1,0,10,3*,4876,1496,i
CC(C)Oc1ccc2c3c(c(=O)oc2c1)CCC3,-0.58,-1,1.1,-5,6,5.8*,11556*,1968,+
COc1ccc(Cc2noc(-c3ccc(OC)c(OC)c3)n2)cc1OC,-4,2,1.7,26,22,12*,10328*,1376,+
CCSc1ncnc2c1oc1ccccc12,-0.87,1.2,0.9,-9,1,12*,11660*,1868,+
CCSc1cnc(-c2ccccc2)n1CC,-1.8,-0.27,1,-4,3,4.5*,8832*,1620,i
COc1cccc(C2=NOC(C(=O)Nc3cccc(C(C)=O)c3)C2)c1OC (stereo not drawn),-0.026,0.47,0.9,5,2,3.6*,4760,1744,i
COC(=O)C1=[N+]([O-])OC(C(=O)OC)C1c1c[nH]c2ccccc12 (stereo not drawn),0.73,-0.09,1.1,1,-7,4.2*,5864,1700,i
O=C(Cc1c[nH]c2ccccc12)NCc1ccc2c(c1)OCO2,-1.9,0.7,1.1,8,1,-1.3,nt,nt,nt
Cc1nc(SCC#N)c2c(C)c(C)sc2n1,-0.11,-0.049,1.1,10,2,5.8*,13352*,1616,+
CCCCOC(=O)Nc1cccc(Cl)c1C,-1.6,0.099,0.9,11,8,nt,nt,nt,nt
CCOC(=O)N1CCC(NC(=O)Cn2ncn3c(cc4sc(CC)cc43)c2=O)CC1,nt,nt,nt,nt,nt,0.84,nt,nt,nt
CCCCOc1ccc(/C=c2\sc3ncnn3c2=O)cc1,0.24,-0.63,1.6,-8,6,2.7*,11772*,2228,+
O=C(c1cccc2ccccc12)N1CCC(N2CCN(c3ccccc3)CC2)CC1,1.9,0.11,1.3,-4,22,-1.1,nt,nt,nt
Cc1ccnc(NC(=O)c2ccc(COc3ccc(Cl)cc3)o2)c1,-2,0.016,0.8,-1,2,nt,nt,nt,nt
Cn1cnnc1SCc1ccc(-c2ccc(Br)cc2)o1,-0.98,0.4,1.3,0,10,-0.32,nt,nt,nt
c1ccc2c(c1)nc(NC1CCCCC1)c1nncn12,-2.4,1.5,1,-5,nt,14*,9836*,1048,+
COc1cc(CCC(O)CC(=O)CCc2ccccc2)ccc1O (stereo not drawn),-0.17,0.76,nt,nt,nt,nt,nt,nt,nt
CCCCNC(=O)c1onc(CSc2ccccn2)c1C(=O)NCCCC,-1.9,2,nt,nt,nt,nt,nt,nt,nt
Cc1ccc(-c2ccc(=O)n(CC(=O)N3CCN(c4cccc(C)c4)C(C)C3)n2)cc1 (stereo not drawn),-2.8,1,1.5,-1,12,0.58,nt,nt,nt
SMILES,Cav32 inh,DAT uptake mod,PLAP activator,PostGolgi yeast,PostGolgi ctrl,D1 mod,D1 PAM confirm,D1 ag no DA,Isoprot counter
CCOCCCNC(=O)CCCOc1ccccc1,0.012,-2,0.9,11,10,-0.13,nt,nt,nt
Cc1cccc(C(=O)N2c3ccccc3C(=O)OC2c2ccc3c(c2)OCO3)c1 (stereo not drawn),nt,nt,1,-3,13,nt,nt,nt,nt
CCC(=O)Nc1cccc(NC(=O)c2cccc([N+](=O)[O-])c2)c1,-0.28,-0.097,0.8,-3,12,nt,nt,nt,nt
CCC1(C)N(O)C(C)(C)C(c2ccc(F)cc2)=[N+]1[O-] (stereo not drawn),0.48,-0.06,nt,nt,nt,nt,nt,nt,nt
CCn1cc(C2=NOC(C(=O)Nc3ccc4c(c3)OCO4)C2)c(C)n1 (stereo not drawn),0.53,0.24,1,20,0,6.6*,8608*,1720,+
N#C/C(=C1/CCCCCN1)c1nc2ccccc2s1,nt,-0.27,0.9,-4,3,6.2*,8248*,1304,+
CCCCCn1c(CCCNC(=O)CC)nc2ccccc21,0.99,0.098,nt,2,11,-0.44,nt,nt,nt
CSC1=NCCN1C(=O)Cc1cccs1,0.29,-0.9,0.9,-3,3,9.8*,7652*,1576,i
O=C(NCc1ccco1)C1Cc2ccccc2CN1S(=O)(=O)c1ccccc1F (stereo not drawn),nt,nt,nt,nt,nt,-1.2,nt,nt,nt
CCOC(=O)c1[nH]c2ccc(F)cc2c1NC(=O)CN1CCc2cc(OC)c(OC)cc2C1,nt,nt,1.5,2,7,1.7*,9280*,1680,+
CCc1cccc(CC)c1-n1c(SCc2cc(=O)n3ccsc3n2)nnc1-c1cccnc1,0.046,1.9,1.5,-7,16,nt,nt,nt,nt
Cc1ccc(CN2C(=O)CCC2C(=O)NCCN2CCN(c3cccc(Cl)c3)CC2)cc1 (stereo not drawn),nt,nt,nt,nt,nt,-0.97,nt,nt,nt
O=C(OCC(=O)N1CCC(Cc2ccccc2)CC1)c1ccc[nH]c1=O,0.46,-0.018,1.1,-6,23,-0.62,nt,nt,nt
CC(=O)c1cc(OC(=O)N2CCOCC2)ccc1OC(=O)N1CCOCC1,0.91,0.043,1.4,1,19,-0.13,nt,nt,nt
COCCCNC(CC(=O)Nc1ccccc1C(=O)OC)C(=O)O (stereo not drawn),nt,nt,nt,nt,nt,-0.6,nt,nt,nt
CCC(=O)N1c2ccc(S(=O)(=O)CCC(=O)N3CCn4c3nc3ccccc34)cc2CC1C (stereo not drawn),0.36,-1.6,1.1,0,7,3.9*,12244*,1788,+
COc1cccc(-n2nnnc2SCC(=O)c2cc(OC)ccc2OC)c1,-0.035,-0.18,0.9,-7,-5,4.2*,4344,1632,i
